Ins promoter up: MIN6 insulin promoter up-regulation; MIN6 insulin promoter-GFP reporter, high-content imaging; hits give high values; z-score at 5 µM; hit rate 0.3% among 190,000; AID 1625;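 active = z-score above 3 at 5 µM with at least 500 cells counted in the well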
L major viab: inhibitors of Leishmania major promastigote growth. Leishmania major promastigotes, resazurin fluorescence viability. inhibition, % at 10 µM. hit rate 9% among 200,000; in the data active = inhibition above about 50%;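 note: promastigotes grown with compound for 44 hours at 28 °C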
Insulin prom inh: TRM-6 insulin promoter activity inhibition; inhibition, % at 2 µM; hit rate 0.9% among 130,000; TRM-6 cells (human fetal islet line), insulin promoter-eGFP reporter, imaging; reporter expression induced with tamoxifen;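 active = inhibition above the mean plus 3 SD, with well images judged a real hit on visual review, cut at about 60% in these data, passing the limit was not always enough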
Autophagy mod: alters autophagy in cells. MEF GFP-LC3 puncta imaging; test concentration mostly 10 µM. calls only at 10 µM (by protocol). hit rate 0.98% among 190,000;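 active = percentage of spot-positive cells more than 3 SD above its plate mean, without a fluorescence outlier flag or 80% toxicity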;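 note: spot-positive cell cutoff set from DMSO-treated cells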
WT yeast gro inh: growth inhibition of WT yeast, mitochondrial fusion screen; AID 1362; inhibition, % at 10 µM; mitochondrial fusion phenotypic screen, WT strain; hit rate 2.1% among 190,000; in the data active = inhibition above about 58%; tested in S. cerevisiae
Numbers without * were called inactive; i = inactive; ? = inconclusive; . = no result shown; + = active, no number. An excerpt weighted towards active compounds, which were near 11% of everything screened.

SMILES	Ins promoter up	L major viab	Insulin prom inh	Autophagy mod	WT yeast gro inh
Cc1ccc(N(CC(=O)NCCc2ccc(F)cc2)S(=O)(=O)c2ccc(Cl)c([N+](=O)[O-])c2)c(C)c1	-0.73	53.5*	.	i	17.9
O=C(c1ccc(Br)s1)N1CCN(Cc2ccc3c(c2)OCO3)CC1	-1.12	81.9*	69.2	i	12.6
COCCNC(=O)c1cccc(C)c1[N+](=O)[O-]	0.21	-6.0	.	i	4.3
Cc1cc(CSc2ccccc2)ccc1NC(=O)c1ccc(CN2CCOCC2)cc1	0.25	62.9*	50.0	i	5.2
O=C(Nc1ccc(N2CCOCC2)c(Cl)c1)c1ccc([N+](=O)[O-])o1	1.57	99.8*	.	i	18.6
CCCn1cnc2c(cnn2-c2ccc(F)cc2)c1=O	.	-7.5	0.0	+	-17.3
CCOc1ccc(NC(=O)c2cnccn2)cc1	0.38	-1.4	94.3*	i	-9.5
O=C1CC(N2CCN(c3ccc(S(=O)(=O)N4CCCC4)cc3)CC2)C(=O)N1c1ccc(F)cc1 (stereo unspecified)	0.38	-4.5	31.0	i	1.3
C=C(C)C1CC=C(C)/C(=N/NC(=O)CNc2ccc(OCC)cc2)C1 (stereo unspecified)	-1.24	99.5*	.	i	4.6
O=C(COc1ccccc1[N+](=O)[O-])c1ccccc1	0.13	98.9*	.	i	-7.2
O=C(Nc1nnc(-c2ccc(Cl)cc2)o1)C1=COCCO1	0.26	54.3*	19.2	i	17.0
COCCN(CCOC)S(=O)(=O)c1ccc(C(=O)Nc2nnc(C)o2)cc1	-0.04	-5.4	.	i	2.4
Cc1cc(C)n(C(=O)CCC2COc3ccccc3O2)n1 (stereo unspecified)	3.53*	-5.6	15.4	i	6.6
CC(=O)NC(Cc1ccccc1)C(=O)OCC(=O)c1ccc(Cl)cc1 (stereo unspecified)	-0.39	25.5	-25.9	i	-6.4
O=C(O)c1cc(-c2cccs2)nc2cc3c(cc12)OCCO3	.	-11.5	85.7*	i	-10.6
CN(CCOC(=O)CN1C(=O)c2ccccc2C1=O)C1=NS(=O)(=O)c2ccccc21	-0.41	4.8	.	i	-24.1
COc1ccc(CNC(=O)CN(c2ccccc2)S(=O)(=O)N(C)C)cc1	0.26	0.2	.	i	7.4
CN1CCN(Cc2nc3ccccc3c(=O)n2Cc2nc(-c3ccc([N+](=O)[O-])cc3)cs2)CC1	-0.43	100.5*	.	i	-5.4
CCc1cccc(NC(=O)c2ccc(CNc3c(N4CCCC4)c(=O)c3=O)cc2)c1	0.1	.	.	.	.
Cc1cc(N/N=C/c2cccc(Br)c2)nc2ccccc12	-0.23	61.1*	-11.1	i	67.1
Cn1ccnc1SCC(=O)Nc1ccc2c(c1)OC(F)(F)O2	0.28	-5.1	-14.3	i	5.7
O=C(O)CC(NC(=O)c1cccc([N+](=O)[O-])c1)c1ccc2c(c1)OCO2 (stereo unspecified)	-0.73	-3.1	.	i	-2.9
CCCCn1c(-c2ccco2)nc2ccccc2c1=O	0.04	-0.8	-44.7	i	2.1
O=C(NCc1cccnc1)/C(=C/c1ccc(-c2cccc(Cl)c2)o1)S(=O)(=O)c1ccccc1	0.31	100.4*	.	i	-17.2
CCC(C)(C)c1ccc(OCCCC[n+]2ccc(C)cc2)c(C(C)(C)CC)c1	?	100.5*	.	i	98.9*
SMILES	Ins promoter up	L major viab	Insulin prom inh	Autophagy mod	WT yeast gro inh
CCOc1cc(-n2nc(C)c(C#N)c2N)nc(SC)n1	.	3.2	76.5*	i	-2.7
CCOC(=O)c1c(-c2ccc(OC)cc2)csc1NC(=O)CCN1CCOCC1	-0.98	83.5*	.	i	25.5
Cc1cc(C)nc(SCc2ccc(C(=O)N/N=C/C3CCCCC3)cc2)n1	-0.25	-0.2	.	+	-5.9
CC1=CC(C)(C)[N+](C)=CN1c1ccccc1	-0.46	-5.5	46.1	i	4.3
CCOc1cc(N2CCOCC2)c(OCC)cc1NC(=O)COc1ncnc2ccccc12	.	-1.4	8.3	i	-0.8
CCOC(=O)c1sc2ncn(/N=C/c3ccc(O)cc3)c(=O)c2c1C	-0.6	94.2*	.	i	36.3
C=CCc1ccc(OCC(O)CO)c(OC)c1 (stereo unspecified)	-0.36	0.4	-54.8	i	13.0
COc1ccc(CCNC(=O)C2CCN(S(C)(=O)=O)CC2)cc1	1.58	-3.6	-8.6	i	-18.4
CC(C)CCn1c(=O)c2ccccc2n2c(CCl)nnc12	-2.46	93.5*	60.0	i	-7.4
Cc1ccc(C(C(=O)Nc2ccc(C(C)C)cc2)N(C)C(=O)c2ccc(=O)[nH]c2)cc1 (stereo unspecified)	0.54	-8.5	.	i	8.7
COC(=O)c1cc(NC(=O)CSC2=NCCS2)cc(C(=O)OC)c1	-1.51	3.4	.	i	-6.4
O=[N+]([O-])c1cc(Cl)cc(/C=N\Nc2ccccn2)c1O	-1.69	98.0*	-3.9	i	-13.9
CCOC(=O)C1=C(C)C/C(=N\NC(=O)c2ccccc2O)CC1	-0.24	.	.	.	.
CC(=O)c1c(C)nn(CC(O)COc2ccc3ccccc3c2)c1C (stereo unspecified)	-0.1	-3.7	.	i	-24.3
Cc1ccc(N(CCC#N)C(=O)CSc2ccc3c(c2)OCCO3)cc1	-0.51	6.1	23.3	i	16.5
COc1ccc(Cn2nnnc2C(c2ccccc2)N2CCN(C3CCCC3)CC2)cc1 (stereo unspecified)	0.44	-4.7	.	i	4.3
O=C(CSc1ccccc1)N/N=C/c1ccccc1O	-0.04	-3.5	0.0	i	7.2
CC(/C=N/NC(=O)NC1CCCCC1)=C\c1ccccc1	-0.19	6.2	.	i	43.1
c1ccc(-c2csc(-n3cnnn3)n2)cc1	3.13*	-2.9	-29.0	i	-5.7
CC(=O)c1cccc(NC(=O)C(OC(=O)c2cccc(S(=O)(=O)N(C)c3ccccc3)c2)c2ccccc2)c1 (stereo unspecified)	-0.67	95.8*	-14.8	i	-5.2
CN(C)C=Nc1ncc2c3ccccc3n(CCN(C)C)c2c1C#N	-0.63	98.0*	45.5	i	2.1
CCOc1cc(/C=C(\C#N)c2[nH]nc(N)c2C#N)ccc1O	-0.02	67.2*	-29.2	i	-4.3
COc1ccc(C)cc1NC(=O)CCC(=O)Nc1ccc2nc(N3CCN(C)CC3)cc(C)c2c1	-0.72	91.0*	-22.2	i	-0.2
Cc1nc(Nc2nc(CSc3nc4ccccc4[nH]3)cc(=O)[nH]2)nc2ccccc12	-0.54	47.1	4.6	i	-1.1
CSc1ccc(CN2CCCC(CNC(=O)c3ccc(F)cc3)C2)cc1 (stereo unspecified)	0.91	84.1*	.	i	5.4
SMILES	Ins promoter up	L major viab	Insulin prom inh	Autophagy mod	WT yeast gro inh
CCn1cc(C(=O)N2CCc3ccccc32)c(=O)c2cc(S(=O)(=O)N3CCOCC3)ccc21	1.79	-8.7	.	i	-14.1
COC(=O)c1ccc(OCC(O)CN2CCC(C)CC2)cc1 (stereo unspecified)	0.31	-0.7	.	i	-11.8
CCN1CCN(c2cc(=O)n(Cc3ccc(F)cc3)c(=O)[nH]2)CC1	-0.42	1.6	78.4*	i	-5.1
COc1ccc(NC(=S)N(Cc2cccnc2)Cc2ccco2)cc1	-0.65	91.1*	.	i	-8.8
COc1cc(/C=C2/SC(=O)N(Cc3ccccc3)C2=O)ccc1OCc1ccncc1	1.12	91.8*	13.0	i	-2.8
O=C(Nc1nc(-c2cccs2)cs1)c1ccc(S(=O)(=O)N2CCCC2)cc1	-1.5	76.9*	20.0	i	6.8
CS(=O)(=O)N1CCC(C(=O)Nc2ccc(OCc3ccccc3)cc2)CC1	0.01	4.0	71.0*	i	5.3
Cc1ccc(OCCOc2ccc(Br)cc2)c([N+](=O)[O-])n1	0.19	-3.2	46.1	i	1.4

Bioassay records from PubChem BioAssay.
